Data: the supplement of paper PMC6555819

How the values were obtained:
Assay in all cases: PBM binding z-score (relative to random genomic background probes); higher = stronger binding; sequences stand for … in GC…GCGATTGACAGCGTAGAATGAAGG
[1] = tested on: FXR:RXRa (NR concentration 270 nM, RXRa partner concentration 90 nM)
How it was run: (§1)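 Probes were double-stranded and carried 34-nt variable regions with direct-repeat seeds, single-nucleotide variants, half-site ablations and random human genomic background sequences, printed on custom Agilent 4×180K protein-binding microarrays. Arrays were incubated 1 h with ligand-free nuclear receptor dimers in PBS pH 7.4, 2% milk, 0.02% Triton X-100, 1 mM DTT, 0.2 mg/mL BSA and 0.4 mg/ml salmon testes DNA. Antibodies against each partner (one per run) detected binding, and scanned fluorescence was regression-normalized. Binding z-scores use the random background probes as reference.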

[2] = tested on: LXRa:RXRa (NR concentration 270 nM, RXRa partner concentration 90 nM)
How it was run: as §1

[3] = tested on: LXRa homodimer (NR concentration 270 nM)
How it was run: as §1

[4] = tested on: LXRb:RXRa (NR concentration 270 nM, RXRa partner concentration 90 nM)
How it was run: as §1

[5] = tested on: LXRb homodimer (NR concentration 270 nM)
How it was run: as §1

[6] = tested on: PPARa:RXRa (NR concentration 270 nM, RXRa partner concentration 90 nM)
How it was run: as §1

[7] = tested on: PPARg:RXRa (NR concentration 180 nM, RXRa partner concentration 90 nM)
How it was run: as §1

[8] = tested on: PPARg:RXRa 270nM:90nM, anti-RXR (NR concentration 270 nM, RXRa partner concentration 90 nM)
How it was run: as §1

[9] = tested on: PPARg:RXRa 30nM:10nM, anti-RXR (NR concentration 30 nM, RXRa partner concentration 10 nM)
How it was run: as §1

[10] = tested on: PPARg:RXRa 90nM:30nM, anti-RXR (NR concentration 90 nM, RXRa partner concentration 30 nM)
How it was run: as §1

Sequence | PBM binding z-score [1] | PBM binding z-score [2] | PBM binding z-score [3] | PBM binding z-score [4] | PBM binding z-score [5] | PBM binding z-score [6] | PBM binding z-score [7] | PBM binding z-score [8] | PBM binding z-score [9] | PBM binding z-score [10]
CCTACTGTGCCAAAAAGGTCATTGATGCCGATAA | 4.4 | 4.59 | 4.4 | 4.55 | 1.59 | 4.73 | 3.18 | 3.69 | 1.41 | 3
GCTCGGAGGACAAGATCAGAGCTTTGTCCGTAGA | -0.699 | -0.742 | -0.685 | -0.96 | -0.96 | -0.552 | -0.773 | -0.906 | -1.18 | -1.04
AATACAGGGTCAATAGGCCAGAGTAGGTACGAAT | 6.54 | 5.03 | 0.816 | 3.72 | 0.669 | 5.72 | 6.47 | 5.46 | 2.53 | 4.61
GCTTGTAGATCAAGGTTAACAAAGACTAAGCTAA | 0.151 | 1.17 | -0.222 | 0.96 | -0.488 | 1.91 | 2.04 | 3.12 | 0.936 | 2.61
TCTTGTAGATAAAGCAGGTTAAGAAAGCCTGAGT | 0.606 | 0.66 | -0.172 | 0.585 | -0.647 | 1.06 | -0.166 | 1.54 | 2.82 | 2.17
CGAACTAGGTCATTGACAGGGCAGTGAATAGTAA | 4.4 | 3.17 | 0.428 | 1.99 | -0.104 | 4.74 | 7.4 | 6.18 | 3.75 | 5.96
ACTATTAGTTGACTTAGGGCAACCAATACGACGC | 0.265 | 0.363 | 0.224 | 0.227 | 0.496 | 0.111 | 0.997 | 0.305 | 0.385 | 0.219
CGTCGAAGGTCAAGGTCAGTGAAAGAGACTCGAA | 7.03 | 5.5 | 0.585 | 4.59 | 0.681 | 6.39 | 6.6 | 6.24 | 2.48 | 5.24
ATCTCTAGGTAAAAGTTCAATGAATCCCGAGGAT | 1.81 | 2.65 | 2.7 | 2.03 | 1.14 | 4.88 | 8.83 | 8.49 | 8.81 | 9.69
ATCGAAAGGTCGAGGTGAGTAAAGAGAAAGGGAA | 4.14 | 3.26 | 0.0324 | 2.59 | 0.664 | 4.57 | 3.27 | 3.83 | 1.09 | 2.5
CTCGAAAGGTCGTGCTCATGTGAGTATACCAAAC | 5.17 | 3.72 | 0.36 | 3.54 | 0.234 | 5.08 | 2.86 | 3.9 | 0.836 | 2.6
GCATATAGGTAATACCAGGTGAAAGTCCGATTGT | 0.107 | 2.05 | 0.172 | 0.185 | -0.363 | 1.26 | 1.13 | 1.19 | 0.303 | 0.881
CAAACTAGGTCAAGGTCAAAGCCGGTTTGTGCCA | 6.25 | 5.33 | 3.23 | 4.36 | 1.05 | 6.15 | 9.26 | 8.02 | 6.18 | 7.95
